Screening results deposited in PubChem by The Scripps Research Institute Molecular Screening Center.
Compounds with a hit are over-represented: about 1.1% of the library has one in this group of screens.
OPRM1-OPRD1 inv = inverse agonists of MOR-DOR heterodimerization, primary screen, cell-based, luminescence; cell-based MOR-DOR heterodimer luminescence, inverse agonism; inhibition, % at 9.3 µM; actives 0.21% (n = 340,000); Mu-type opioid receptor (Homo sapiens) + Delta-type opioid receptor (Homo sapiens), …; in the data active = inhibition above about 22%, passing the limit was not always enough;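 also: 0% = cells with DMSO and 100% = wells without cells with DMSO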
Target sequence (P35372 whole entry, looked up): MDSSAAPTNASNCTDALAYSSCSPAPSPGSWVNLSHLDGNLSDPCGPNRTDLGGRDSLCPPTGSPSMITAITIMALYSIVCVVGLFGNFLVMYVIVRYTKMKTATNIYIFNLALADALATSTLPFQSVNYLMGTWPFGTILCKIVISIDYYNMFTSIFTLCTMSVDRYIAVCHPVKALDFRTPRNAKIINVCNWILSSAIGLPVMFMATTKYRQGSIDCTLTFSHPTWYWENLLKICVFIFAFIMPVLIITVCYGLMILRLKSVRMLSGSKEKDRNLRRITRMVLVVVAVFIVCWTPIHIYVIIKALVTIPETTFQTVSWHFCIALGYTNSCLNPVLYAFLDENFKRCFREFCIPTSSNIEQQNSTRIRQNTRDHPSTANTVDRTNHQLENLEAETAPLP
Target sequence (P41143 whole entry, looked up): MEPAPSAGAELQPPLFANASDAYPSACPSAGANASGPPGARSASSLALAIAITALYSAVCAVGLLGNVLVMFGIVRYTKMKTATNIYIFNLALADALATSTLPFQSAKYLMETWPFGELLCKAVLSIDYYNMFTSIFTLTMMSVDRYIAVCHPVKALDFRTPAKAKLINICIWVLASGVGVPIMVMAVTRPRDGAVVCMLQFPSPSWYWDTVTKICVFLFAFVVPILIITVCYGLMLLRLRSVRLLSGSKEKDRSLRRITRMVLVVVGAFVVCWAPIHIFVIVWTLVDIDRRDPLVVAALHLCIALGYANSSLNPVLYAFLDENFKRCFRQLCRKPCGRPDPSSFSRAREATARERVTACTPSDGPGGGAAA
HTR5A ag ctr = HTR5A agonists in luminescence cell assay, primary screen, counter-screen for OPRM1-OPRD1 heterodimer agonist project, full-deck HTS; 5-hydroxytryptamine receptor 5A (Homo sapiens), P47898; cell-based; activation, % at 9.3 µM; actives 0.61% (n = 340,000); in the data active = activation mostly above about 9.5%, no sharp cut-off; inactive = mostly below about 7.6%;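 also: 0% = cells with vehicle only and 100% = reference agonist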
HTR5A inv ag = HTR5A inverse agonists in luminescence cell assay, primary screen, counter-screen for OPRM1-OPRD1 heterodimer inverse agonist project, full-deck HTS; 5-hydroxytryptamine receptor 5A (Homo sapiens), P47898; HTR5A cell line, inverse agonism; inhibition, % at 9.3 µM; actives 0.083% (n = 340,000); AID 504634, 2011; in the data active = inhibition mostly above about 23%, no sharp cut-off; inactive = mostly below about 18%;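 also: 0% = cells with DMSO and 100% = no-cell wells with DMSO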
MOR-DOR ag = agonists of OPRM1-OPRD1 heterodimerization, primary screen, cell-based, luminescence; Mu-type opioid receptor (Homo sapiens) + Delta-type opioid receptor (Homo sapiens), …; cells; activation, % at 9.3 µM; actives 0.3% (n = 340,000);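 also: 0% = vehicle-treated cells and 100% = reference agonist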
OPRM1-D1 ag cf = agonists of MOR-DOR heterodimerization, confirmation, cell-based, luminescence. shares compounds with MOR-DOR ag. cells, luminescence complementation. activation, % at 9.3 µM. actives 45% (n = 830). AID 504904, 2011;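 also: 0% = vehicle-treated cells and 100% = reference agonist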
HTR5A ag counter = HTR5A agonists in cells, counter-screen for OPRM1-OPRD1 heterodimer agonist project, cell-based, luminescence | HTR5A agonist counterscreen | actives 8% (n = 830) | activation, % at 9.3 µM | shares compounds with MOR-DOR ag; in the data active = activation above about 17%;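 also: 0% = vehicle-treated cells and 100% = reference agonist response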
The depositor's hits bear a star. Rule as the data show it, unless noted: active = activation above about 18%; inactive = the rest.

What do the screens show for `Cc1ccc(/C=N/NC(=O)CSc2nnc(-c3ccc(Cl)cc3)n2-c2ccc(Cl)cc2)o1`?
OPRM1-OPRD1 inv: -186.3; HTR5A ag ctr: 10.6; HTR5A inv ag: -31.5; MOR-DOR ag: 36.7*; OPRM1-D1 ag cf: 17.8; HTR5A ag counter: 17.2*

How did CN(C)CCCN(C(=O)c1ccc(S(=O)(=O)N2CCc3ccccc3C2)cc1)c1nc2c(F)cc(F)cc2s1 do in these assays?
OPRM1-OPRD1 inv: inactive; HTR5A ag ctr: -6.9; HTR5A inv ag: 16.9; MOR-DOR ag: 341.2*; OPRM1-D1 ag cf: 395.9*; HTR5A ag counter: 0.1

How did CN1C2C=C(N(CCc3ccccc3)C(=O)c3ccc(Cl)cc3)CC1CC2 (stereo unspecified) do in these assays?
OPRM1-OPRD1 inv: -376.5; HTR5A ag ctr: 1.3; HTR5A inv ag: 5.0; MOR-DOR ag: 73.4*; OPRM1-D1 ag cf: 88.9*; HTR5A ag counter: -3.8

How did COc1ccc(C(=O)NC(=S)Nc2nnn(C)n2)cc1 do in these assays?
OPRM1-OPRD1 inv: 27.1; HTR5A ag ctr: -3.1; HTR5A inv ag: 21.0; MOR-DOR ag: -6.0

What do the screens show for `COc1cc2nc(N(CCCN(C)C)C(=O)c3ccc(S(=O)(=O)N4CCc5ccccc5C4)cc3)sc2cc1OC`?
OPRM1-OPRD1 inv: 15.4; HTR5A ag ctr: 9.2; HTR5A inv ag: -22.4; MOR-DOR ag: -3.0

How did CCOc1ccc(-c2nnc(SCC(=O)Nc3ccc4c(c3)c3ccccc3n4CC)n2N)cc1 do in these assays?
OPRM1-OPRD1 inv: -176.6; HTR5A ag ctr: 0.8; HTR5A inv ag: -1.9; MOR-DOR ag: 33.2*; OPRM1-D1 ag cf: 24.2*; HTR5A ag counter: 18.7*

How did S=C(NCCc1ccccc1)N1CCN(C23CC4CC(CC(C4)C2)C3)CC1 do in these assays?
OPRM1-OPRD1 inv: -96.0; HTR5A ag ctr: -2.8; HTR5A inv ag: 7.1; MOR-DOR ag: 20.3*; OPRM1-D1 ag cf: 9.7; HTR5A ag counter: 0.6

What do the screens show for `COc1ccc(S(=O)(=O)/N=C2\C=C(Nc3ccc(O)cc3)C(=O)c3ccccc32)cc1`?
OPRM1-OPRD1 inv: -119.0; HTR5A ag ctr: 0.1; HTR5A inv ag: -0.3; MOR-DOR ag: 21.3*; OPRM1-D1 ag cf: 7.2; HTR5A ag counter: 0.7

What do the screens show for `CC(C)CNC(C(=O)Nc1ccc([N+](=O)[O-])cc1Br)c1ccccc1` (stereo unspecified)?
OPRM1-OPRD1 inv: -20.5; HTR5A ag ctr: 4.0; HTR5A inv ag: -5.3; MOR-DOR ag: 3.3

What do the screens show for `Cc1cccn2c(=O)c3cc(C(=O)NC4CCCC4)c(=N)n(CCCN4CCOCC4)c3nc12`?
OPRM1-OPRD1 inv: 4.0; HTR5A ag ctr: 3.3; HTR5A inv ag: -8.1; MOR-DOR ag: -0.7

How did C=CCN1N=C(c2ccc(NC(=O)c3ccccc3)cc2)CSC1=O do in these assays?
OPRM1-OPRD1 inv: -284.6; HTR5A ag ctr: 3.4; HTR5A inv ag: 19.2; MOR-DOR ag: 55.5*; OPRM1-D1 ag cf: 0.6; HTR5A ag counter: -4.2

What do the screens show for `CC(C)c1ccc(NC(=O)N(CCc2nc3ccccc3[nH]2)C2CCCC2)cc1`?
OPRM1-OPRD1 inv: -147.7; HTR5A ag ctr: 2.0; HTR5A inv ag: -9.1; MOR-DOR ag: 25.4*; OPRM1-D1 ag cf: 37.0*; HTR5A ag counter: -0.4

What do the screens show for `CCC(=O)OCOc1ccc(/C=C2/CCC(CN(C)C)C2=O)cc1` (stereo unspecified)?
OPRM1-OPRD1 inv: 28.2; HTR5A ag ctr: -3.1; HTR5A inv ag: 12.1; MOR-DOR ag: -6.5

What do the screens show for `N#CCCN(C(=O)COC(=O)CCc1c[nH]c2ccccc12)c1ccccc1`?
OPRM1-OPRD1 inv: 17.3; HTR5A ag ctr: 0.1; HTR5A inv ag: -13.6; MOR-DOR ag: -3.5

How did CSC1=C(C#N)C(c2ccccc2Cl)C2=C(N1)c1ccccc1C2=O (stereo unspecified) do in these assays?
OPRM1-OPRD1 inv: 14.2; HTR5A ag ctr: -6.4; HTR5A inv ag: -4.6; MOR-DOR ag: -2.8
